Measurements taken from PubChem BioAssay AID588473 (Sanford-Burnham Center for Chemical Genomics, 2011).
Among all 350,000 compounds or so, about 1,600 (0.46%) were called active. This is one part of a sample in which actives are shown more often than they occur.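 How the source made its calls: active means activation of at least 50%, plus an integration ratio under a set limit after plate pattern correction; inactive means the rest.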

Tested on: CRF-binding protein / CRF receptor 2 complex (human)
Experiment: agonists of CRF-BP/CRF-R2 complex, primary screen, cell-based, HEK293, calcium dye fluorescence, uHTS (AID 588473);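 further: plate controls were neutral control wells without compound for no effect and CRF at EC100 for full effect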
Settings: calcium dye fluorescence (FLIPR), at 13.2 µM, stronger effect = higher value, percent of saturating CRF peptide response

activation, inactive:
COC(=O)Cc1cc(=O)oc2c(C)c(O)ccc12 2.46%
Cc1ccc(C(=O)COC(=O)CCCC(=O)NC2CCCCC2)cc1[N+](=O)[O-] 1.32%
CC(N=Cc1nc(-c2ccccc2)oc1O)c1ccccc1 (centres undefined) -5.27%
CC(=O)NC(=S)NNC(=O)c1ccc(Br)cc1 -4.92%
Cc1ccccc1NC(=S)NC(=O)Cc1ccc(Cl)cc1 46%
NS(=O)(=O)c1ccc(NC(=O)COC(=O)c2c3c(nc4ccccc24)/C(=C\c2ccc4c(c2)OCO4)CCC3)cc1 0.53%
CN(C)S(=O)(=O)c1ccc(C(=O)NCC2(N3CCOCC3)CCCCC2)cc1 0.88%
Cc1ccccc1NC(=O)C(C)c1ccc(-c2ccccc2)c(F)c1 (centres undefined) 1.53%
CC(NC(=O)Nc1ccccc1)c1ccccc1 (centres undefined) -0.98%
O=C(N/N=C/c1cc(Br)c(O)c([N+](=O)[O-])c1)C(O)(c1ccccc1)c1ccccc1 -0.94%
Clc1ccc2c(c1)C1=C(C(c3ccncc3)O2)C(c2ccc(Br)cc2)n2ncnc2N1 (centres undefined) 0.45%
O=C1c2cccc3c([N+](=O)[O-])ccc(c23)C(=O)N1CC1CCCO1 (centres undefined) 12.3%
Cc1noc(C)c1COc1ccc(C(=O)NCCOc2ccccc2)cc1 3.12%
C=CCOc1cccc(C2C(C(=O)c3ccc(C)o3)=C(O)C(=O)N2CCN2CCOCC2)c1 (centres undefined) 0.15%
O=C(O)c1cc([N+](=O)[O-])c(Nc2cccc3ccccc23)c([N+](=O)[O-])c1 -0.94%
Nc1nc(SCC(=O)NCCN2CCOCC2)nc2sc3c(c12)CCC3 2.46%
COc1cccc2cc(C(N)=O)/c(=N\NC(=O)c3ccccc3)oc12 -2.1%
Cc1cccc(C)c1N1CCN(S(=O)(=O)N2CCOCC2)CC1 16.7%
CC(C)NS(=O)(=O)c1ccc(NC(=O)C2CCCCC2)cc1 1.98%
COc1cc(OC)cc(C(=O)NCC(=O)OCC(=O)NC(C)CCc2ccccc2)c1 (centres undefined) -1.06%
CCCCNC(=O)C(C)N(CCN(C)C)C(=O)CCCN1C(=O)NC(c2ccc(Cl)cc2)C(C(=O)OCc2ccccc2)=C1C (centres undefined) -0.71%
COc1cc(OC)cc(C(=O)NC(C(=O)N2CCC2)C(C)C)c1 (centres undefined) 2.01%
C=CCOc1ccc(C2/C(=C(\O)c3c(C)[nH]c(C(=O)OC)c3C)C(=O)C(=O)N2CCN(C)C)cc1 (centres undefined) -2.8%
COc1ccc(C(=O)OCC(=O)NCC2CCCCC2)cc1S(=O)(=O)N1CCCc2ccccc21 1.36%
O=C(O)/C=C/c1ccc(S(=O)(=O)N2CCCCCC2)cc1 -6.06%
CCCCNC(=O)c1ccccc1NC(=O)c1ccccc1N(C)S(C)(=O)=O -1.79%
COc1cccc(/C=C2\SC(=S)N(CCCC(=O)N3CCOCC3)C2=O)c1 2.11%
O=C(CCN1C(=O)c2ccccc2C1=O)Nc1cccc(F)c1 -0.06%
C[C@H]1CN([C@@H](C)CO)C(=O)Cc2cc(NC(=O)Cc3ccccc3)ccc2O[C@H]1CN(C)S(=O)(=O)c1cccs1 0.76%
CCCn1c(C)cc(/C=C(\C#N)C(=O)OCC(=O)N(C)c2c(N)n(Cc3ccccc3)c(=O)[nH]c2=O)c1C -1.33%
N#C/C(=C\C1=C(N2CCOCC2)C(=C\c2ccccc2)/CC1)C(=O)Nc1ccccc1F 10.9%
CC1CC(NC(=O)/C(C#N)=C/c2ccc[nH]2)CC(C)(C)C1 (centres undefined) 2.1%
COCCCNC(=O)C1CC(=O)N(CCc2ccccc2)C1 (centres undefined) -1.35%
Cn1c(=O)c2c(nc(N3CCOCC3)n2CCNC2=NCCC2)n(C)c1=O -1.41%
CC(C)c1nc(CNC(=O)CC2C(=O)NCCN2Cc2ccoc2)cs1 (centres undefined) 3.31%
CCc1ccc(NC(=O)CN2C(=O)COc3ccc(S(=O)(=O)N4CCCC4)cc32)cc1 -5.92%
COc1ccc(CN2CCn3ncc(C(=O)Nc4ccc(Cl)cc4Cl)c3C2=O)cc1 1.96%
COC(=O)c1cc(NC(=O)c2nn(C)c(=O)c3ccccc23)cc(C(=O)OC)c1 -0.23%
CCc1ccc2oc(-c3ccc(N)cc3)nc2c1 0.69%
CC1Sc2ccc(S(=O)(=O)CCC(=O)NCc3ccccc3Cl)cc2NC1=O (centres undefined) -3.65%
Cc1cccc(N2CCN(C(=O)c3cnn4c(C(F)F)cc(-c5ccccc5)nc34)CC2)c1C -0.01%
COc1cc([N+](=O)[O-])cc([N+](=O)[O-])c1NC(=O)N1CCOCC1 -0.3%
O=C(COc1ccc(Cl)cc1)NC(=S)Nc1ccccc1N1CCOCC1 1.42%
O=C(O)CSc1nccc2ccccc12 -1.24%
CCN(C(=O)Cc1nc(N)n[nH]1)C1(C(=O)Nc2ccccc2)CCCCC1 1.43%
O=C(NCCc1ccccc1Cl)C1CCC(=O)N(CCCc2ccccc2)C1 (centres undefined) -1.43%
O=C(OCCN=C1NS(=O)(=O)c2ccccc21)c1cccc([N+](=O)[O-])c1 -1.89%
Cc1nn(-c2ccc(F)cc2)c(Cl)c1/C=C(/CCC(=O)O)c1nc2ccccc2s1 0.68%

activation, active:
COc1ccc(C(=O)NC(=S)NNC(=O)CCc2ccccc2)cc1 68.5%
Cc1ccc(-n2c(C)cc(C(=O)CN3C(=O)C(=O)N(C4CCCC4)C3=O)c2C)cc1 161%
CCC(C(=O)Nc1ccc(C(C)C)cc1)c1ccccc1 (centres undefined) 84.3%
Cc1cccn2c(=O)c(/C=C3\SC(=S)N(CC(C)C)C3=O)c(NCCCOC(C)C)nc12 83%
CCCc1nc2c(c(=O)c3ccccc3n2C)c(=O)n1C1CCCCCC1 137%
N#C/C(=C\c1ccc(N2CCOCC2)o1)C(=O)N1CCOCC1 57.8%
C=CCn1c(=O)c2ccccc2n2c(SCC(=O)N3CCCc4ccccc43)nnc12 75.3%
O=C(O)c1ccc(NC(=O)C2CCCCC2)cc1 51.5%
O=C(/C=C(O)/C=C/c1ccc(O)cc1)/C=C/c1ccc(O)cc1 123%
Cc1nn(C)cc1N1C(=O)c2cccc3c(N)ccc(c23)C1=O 200%
COc1ccc(-c2onc3ccc(C(C)=O)cc23)cc1 100%
